Measured values taken from PubChem BioAssay AID720514 (Broad Institute, 2013).
The whole screen tested about 2,100 compounds, of which about 300 (14%) were called active. Not shown: some 2% with an inconclusive outcome.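 How the source made its calls: active means every replicate test run called active, with the signal falling and half-maximal concentration within twice the top valid dose; inconclusive means the replicate test runs disagree in their calls; inactive means every test run inactive, including effects in the opposite direction.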 Not all results are given here. Entries with a potency or affinity are not part of this list.

Test: inhibitors of PGC1a acetylation in cells, dose response, cell-based, cherry-picked samples (AID 720514);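 further: actives lower the acetylation signal so they count as inhibitors of PGC1a acetylation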
Conditions: U2OS PGC1a acetylation, AlphaLISA, overnight; series mostly up to 19.5 µM

outcome, inactive:
CCC(C)(C)n1nnnc1C(c1ccccc1OC)N1CCSCC1 (stereo unspecified)
CC(NS(=O)(=O)c1ccccc1Cl)C1CC2CCC1C2 (stereo unspecified)
C/C=C(/C)C(=O)O[C@@H]1c2cc(OC)c(OC)c(OC)c2-c2c(cc3c(c2OC)OCO3)C[C@H](C)[C@]1(C)O
O=C(CCc1nc2ccccc2c(=O)[nH]1)Nc1ccc(N2CCCCC2)cc1
Cn1ncc(C(=O)Nc2ccc(Cl)cc2)c1C(F)(F)F
O=C(CCCc1nc(-c2ccccc2Cl)no1)NCc1cccnc1
COc1cccc(N(CC(=O)NCc2cccnc2)S(C)(=O)=O)c1
O=C(Cc1ccc(Cl)cc1)c1c[nH]c(C(=O)NCc2cccnc2)c1
O=C(CCCCCN1C(=O)c2cccc3cccc(c23)C1=O)NCc1cccnc1
O=C(NCc1cccnc1)c1ccc(NC(=O)c2ccc(Br)cc2)cc1
O=C(NCc1ccccc1)C1Cc2c(-c3ccc(Cl)cc3)ccnc2O1 (stereo unspecified)
CN(C)CC(O)c1ccc(C=Cc2ccc(Cl)cc2)cc1 (stereo unspecified)
CC(=O)Nc1ccc(NC(=O)CN(c2cccc([N+](=O)[O-])c2)S(C)(=O)=O)cc1
COc1ccc(CCn2c(-c3ccc(OC)cc3)nc3c(c(=O)c4ccccc4n3C)c2=O)cc1
COc1ccccc1/C=C1\SC(=O)N(CCC(=O)NCCCn2ccnc2)C1=O
CCN(CC)C(=O)CSc1nnc2nnc3cc(Cl)ccc3n12
COC(=O)c1ccc(NC(=O)c2cccnc2)cc1
COc1ccccc1NC(=O)c1ccc(NC(=O)CNC(=O)c2ccc(OC)c(OC)c2)cc1
COc1ccc(-c2csc3nc(C)nc(N4CCC(C)CC4)c23)cc1OC
COc1ccc(Nc2nnc(-c3ccc(C(N)=O)cc3)c3ccccc23)cc1
COc1ccc(Nc2nnc(C)c3ccccc23)cc1
O=C(Cc1ccccc1)Nc1cccc(-c2nc3ncccc3o2)c1
CC1CC(NS(=O)(=O)c2cccs2)CC(C)(C)C1 (stereo unspecified)
COc1ccc(Nc2nc(N)c(C(=O)c3ccc(OC)cc3)s2)cc1
Nc1c(C(=O)Nc2ccccc2)sc2ncc([N+](=O)[O-])cc12
OC1CCCC1NCc1ccnc2cc(Cl)ccc12 (stereo unspecified)
Cc1ccc(Nc2nnc(C)c3ccccc23)c(C)c1
COc1ccc(OC)c(C(=O)/C=C/c2ccccc2C(F)(F)F)c1
C[C@@H]1CN([C@H](C)CO)C(=O)c2c(c3ccccc3n2C)-c2ccccc2CO[C@@H]1CN(C)C(=O)Nc1cccc(C(F)(F)F)c1
COc1cc(-c2cnc3c(NC(C)=O)cc(-c4ccccc4CN(C)C)cn23)cc(OC)c1OC
Cn1c(CN2CCCC2)nc2cc(NC(=O)COc3ccc(Cl)cc3)ccc21
C=CCS(=O)(=O)c1nc2ccccc2s1
Cc1cc(C)nc(NC(=O)c2c(-c3ccccc3Cl)noc2C)n1
COc1ccc(-c2cc(-c3ccccc3O)[nH]n2)cc1OC
COc1cc(-c2nnn(CC#N)n2)ccc1OCc1ccccc1
O=C(Nc1ccccc1)C1=C[C@@H](c2ccc(C(F)(F)F)cc2)C[C@@H](OCc2ccc(CO)cc2)O1
COc1ccccc1NC(=O)N1C[C@@H]2N[C@H](C1)C2c1ccc(/C=C/c2ccccc2)cc1 (stereo partly specified)
O=C(C1CCC1)N1CCN(S(=O)(=O)c2ccccc2)CC1
COC(=O)C[C@H]1c2cc(C(F)(F)F)ccc2S(=O)(=O)N1Cc1ccc(OC)cc1
Cc1nnc(NCc2ccccc2)c2ccccc12
O=C(CC1CC1)N[C@H]1CC[C@H](CCNS(=O)(=O)c2ccc(Cl)cc2)O[C@H]1CO
CC(=O)c1cc(-c2ccccc2)n(CCC(=O)NC2CCCCC2)c1C
O=C(c1cc(C2CC2)on1)N1CCCC(N2CCN(c3cccc(C(F)(F)F)c3)CC2)C1 (stereo unspecified)
COc1cc2cc(-c3ccc(O)cc3O)nc(C)c2cc1OC
O=C(Cc1ccccc1)N1CCN(c2ccc([N+](=O)[O-])cc2)CC1
Cc1ccc(C(=O)N2CCN(c3ccc(NC(=O)c4ccc(Br)o4)cc3)CC2)cc1
O=C(CN1CCC(n2nnc3cc(F)ccc32)CC1)NCc1ccco1
C[C@@H]1CN([C@@H](C)CO)C(=O)c2c(c3ccccc3n2C)-c2ccccc2CO[C@@H]1CN(C)C(=O)Nc1ccc(F)cc1
Cc1cc(C)c2nc(N(CCCN(C)C)C(=O)c3ccc(S(=O)(=O)N4CCCCCC4)cc3)sc2c1
CN1c2ccccc2C2(C)CCCC3=Cc4cccc([N+](=O)[O-])c4OC312 (stereo unspecified)
O=C(Cc1ccccc1)Nc1ccc(NC(=O)c2cccs2)cc1
Cc1cccc(C(=O)Nc2ccc(C(=O)/C=C/c3cccnc3)cc2)c1
O=C(CS(=O)CC(=O)Nc1cccc2c1CCCC2)Nc1ccc(F)cc1 (stereo unspecified)
CNC(=O)c1nnsc1S(=O)c1ccc(Cl)cc1 (stereo unspecified)
Clc1ccc(-c2nnc(-c3ccccc3)nc2N2CCSCC2)cc1
Nc1c(C(=O)Nc2ccccc2)c2nc3ccccc3nc2n1CCCN1CCOCC1
CC(=O)NC(c1cccc(F)c1)c1nc(-c2cccc(C(C)C)c2)cs1 (stereo unspecified)
COc1cc2nc(SCc3c(C)noc3C)n(CCC3=CCCCC3)c(=O)c2cc1OC
c1ccc(N2CCN(c3ccccc3)C2c2ccncc2)cc1
CCC(CC)C(=O)c1c[nH]c(C(=O)NCc2ccccc2)c1
CCOC(=O)C1CCCN(S(=O)(=O)c2ccc3c(c2)NC(=O)CO3)C1 (stereo unspecified)
CCOc1ccc2c(c1)C(C)=CC(C)(C)N2S(=O)(=O)c1ccc(C)cc1
O=C1CC(Sc2nnc(-c3ccccc3O)o2)C(=O)N1c1ccccc1 (stereo unspecified)
CCOC(=O)c1[nH]c(C)c(C(=O)Nc2cc(OC)ccc2OC)c1C
CC(=O)c1ccc(N2CCN(c3ccc(S(=O)(=O)NCCCN(C)C)cc3[N+](=O)[O-])CC2)cc1
CC(=O)c1ccc(N2CCN(c3ccc(S(=O)(=O)NCCN(C)C)cc3[N+](=O)[O-])CC2)cc1
